Compound activity (PubChem BioAssay)
ALDH1A1 block = qHTS Assay for Inhibitors of Aldehyde Dehydrogenase 1 (ALDH1A1) | Aldehyde dehydrogenase 1A1 (Homo sapiens), P00352 | Purified ALDH1A1, NADH fluorescence, propionaldehyde substrate | Potency, µM (doses to about 75.3 µM), without a hit: top-dose activity, negative = inhibition, hits mostly inhibitors | actives 7.3% (n = 220,000);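 further: potency means the concentration at half of the fitted maximal effect; plate controls were no enzyme wells and a reference inhibitor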
Target sequence (P00352 whole entry, looked up): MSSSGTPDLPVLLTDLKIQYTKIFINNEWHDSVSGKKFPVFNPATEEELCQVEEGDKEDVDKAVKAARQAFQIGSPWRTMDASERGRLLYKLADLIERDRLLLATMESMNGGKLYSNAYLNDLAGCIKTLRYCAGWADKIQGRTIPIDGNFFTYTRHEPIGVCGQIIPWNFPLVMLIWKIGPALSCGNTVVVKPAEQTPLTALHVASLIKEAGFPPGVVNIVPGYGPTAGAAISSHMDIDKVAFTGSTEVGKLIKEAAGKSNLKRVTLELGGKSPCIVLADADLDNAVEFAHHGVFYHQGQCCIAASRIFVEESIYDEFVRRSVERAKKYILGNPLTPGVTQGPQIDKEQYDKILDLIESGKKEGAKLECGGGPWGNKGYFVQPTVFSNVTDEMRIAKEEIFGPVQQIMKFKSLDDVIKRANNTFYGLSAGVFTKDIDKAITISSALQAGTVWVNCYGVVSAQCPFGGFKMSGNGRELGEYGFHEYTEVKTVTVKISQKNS
IMPase cell inh = qHTS Assay for Identifying the Cell-Membrane Permeable IMPase Inhibitors. Inositol monophosphatase 1 (Rattus norvegicus), P97697. CHO-M1 cells, IP1 accumulation, HTRF TR-FRET ratio. inhibition (IP1 accumulation), % at 46.1 µM. 120,000 tested, under 10 active; active means well fitted curve in the direction sought with a large enough effect in the signal ratio, not every such curve was filed as active; inconclusive means small, poorly fitted or top-dose-only effect, or a change in a side signal; inactive means no such curve, though single readings can be large or run the other way; the % refers to the signal ratio;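 further: cells stimulated with carbachol in lithium chloride buffer; plate controls were DMSO basal wells for no effect and reference inhibitor wells for full effect; higher means more IMPase inhibition seen as more IP1 and lower FRET ratio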
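Elevated IP1 in lysates lowers TR-FRET signal (665/620 ratio and 620 channel reported). Cells were CHO-M1, given carbachol (50 uM as added) plus 50mM LiCl, pH 7.4, 30 min, 37C; compounds titrated up to 46 uM; AC50 by Hill equation.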
Luc counter = Counterscreen for Luciferase (Kinase-Glo TM) Inhibition; Luciferin 4-monooxygenase (Photuris pensylvanica), Q27757; Kinase-Glo luciferase, ATP luminescence, 8 min; Potency, µM (titrated, usually from 38.3 µM), for inactives: top-dose activity change, negative = inhibition, usual class: inhibitors; actives 0.28% (n = 200,000); AID 1379, 2008; active means well fitted inhibition curve with a large enough effect; inconclusive means small, poorly fitted or top-dose-only effect; further: potency means the concentration at half of the fitted maximal effect; nearly all actives have a fitted effect of over 60% in size
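Compounds were added to a substrate mix at pH 7.2 (50 mM imidazole, 10 uM ATP, within the enzyme's linear range), followed by Kinase-Glo detection reagent; luminescence was measured after 8 minutes at ambient temperature.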
LMNA splice mod = qHTS Assay for Modulators of Lamin A Splicing. HeLa LMNA splicing GFP/RFP minigene ratio, 48 h. Potency, µM (top dose mostly 46.1 µM), for inactives: top-dose ratio change, negative = inhibition, usual class: inhibitors. actives 0.01% (n = 200,000); active means well fitted inhibition curve with a large enough effect in the signal ratio, with a control signal flat, not every such curve was filed as active; inconclusive means small, poorly fitted or top-dose-only effect, or effect the other way, or a change in a side signal; the % refers to the signal ratio; further: potency means the concentration at half of the fitted maximal effect
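S3 HeLa stable clones carrying a lamin A-EGFP splicing minigene plus DsRed2 were seeded at 600 cells/well in Opti-MEM with 2% FBS, pin-dosed and incubated 48 h at 37°C. Acumen cytometry (488 nm) gave the GFP/RFP total-intensity ratio.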
PNC inhibitor = High Content Assay for Compounds that inhibit the Assembly of the Perinucleolar Compartment; PC3M PTB-GFP, PNC prevalence imaging, 16 h; hits give low values; activity change (PNC), negative = inhibition, % at 10 µM; actives 3.1% (n = 140,000); AID 2417, 2010;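 active means readout at or below -70, meaning at least 70% loss of cells showing the perinucleolar compartment, a nuclear body marking cancer cells; inconclusive means readout between -30 and a set limit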;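 further: plate controls were DMSO wells for no effect and camptothecin positive control wells for full effect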
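Read-out is percentage of cells bearing a perinucleolar compartment, from automated 20x imaging of fixed, Hoechst-stained PC3M PTB-GFP cells. Cells were seeded 4 h, then exposed 16 h to compound (23 nl of library stock) in duplicate plates.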
HPGD block = qHTS Assay for Inhibitors of HPGD (15-Hydroxyprostaglandin Dehydrogenase). Potency, µM, inactives show top-dose activity change, negative = inhibition, usual class: inhibitors. purified HPGD, NADH fluorescence kinetic, PGE2 substrate. actives 4.3% (n = 150,000); further: potency means the concentration at half of the fitted maximal effect
Target sequence (P15428 whole entry, looked up): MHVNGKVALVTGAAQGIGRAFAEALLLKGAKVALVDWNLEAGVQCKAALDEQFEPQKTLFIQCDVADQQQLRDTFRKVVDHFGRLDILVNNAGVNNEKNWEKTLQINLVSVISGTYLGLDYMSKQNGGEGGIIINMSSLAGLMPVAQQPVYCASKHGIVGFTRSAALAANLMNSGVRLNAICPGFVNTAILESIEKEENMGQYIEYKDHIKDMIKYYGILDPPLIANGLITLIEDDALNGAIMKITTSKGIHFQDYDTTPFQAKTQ
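20 nM HPGD preincubated 15 min at room temperature with compound in 50 mM Tris-HCl pH 8, 0.01% Tween 20. Started with 1 mM NAD+ and 30 uM prostaglandin E2; NADH fluorescence (360/450 nm) read 5 times over 30-s intervals, last minus first.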
The depositor's hits bear a star; ? = inconclusive; nt = not tested or not shown; [ ] = remark or other dose. Sampled rows, rich in hits. Any-hit rate of the full collection: about 10%. Unless noted, the call rests on the fitted dose curve; in most records, active means well fitted inhibition curve with a large enough effect (not every such curve was filed as active); inconclusive means small, poorly fitted or top-dose-only effect, or another doubt; inactive means no such curve, though single readings can be large or run the other way. Unless noted, on the % scale 0 is the no-effect control and ±100 the full control effect.

SMILES	ALDH1A1 block	IMPase cell inh	Luc counter	LMNA splice mod	PNC inhibitor	HPGD block
CC(=O)OCC(=O)[C@]12OC(C)(C)O[C@@H]1C[C@H]1[C@H]3CC=C4C[C@@H](O)CC[C@]4(C)[C@H]3CC[C@]12C	3.9%[13.5 µM]	nt	-3.7%[7.66 µM]	nt	nt	-2.0%
CCCOc1ccccc1C1CC(=O)Nc2cc3c(cc21)OCCO3 (centres undefined)	-10.5%	?	-3.6%	?	-115.7*	-11.8%
CCCCNc1oc(-c2ccc(OC)cc2)nc1S(=O)(=O)c1ccccc1	22.4µM*	3.9	0.3%	-6.2%	-8.1	?
O=C(NCCN=C1NS(=O)(=O)c2ccccc21)c1ccncc1	3.4%	2.3	1.6%	9.3%	28.7	-2.8%
Cc1ccc(NC(=O)CCCc2ccccc2)nc1	-5.5%	nt	0.6%	?	nt	nt
c1c[nH]c(CN2CCOCC2)n1	-14.7%[13.5 µM]	nt	-6.5%[7.66 µM]	nt	nt	-4.1%
COc1ccc(CN(Cc2cccnc2)C(=S)NCCc2ccccc2)cc1OC	?	5.4	2.3%	-1.7%	-106.3*	-13.7%
FC(F)(F)c1cccc(CNC(=S)Nc2ccccc2)c1	-4.8%	nt	1.1%	12.5%[9.22 µM]	nt	nt
O=C(NN1CCOCC1)c1cc(S(=O)(=O)Nc2cccc(C(F)(F)F)c2)ccc1Cl	4.9%	-6.8	nt	-8.1%	-97.7*	nt
Cc1ccc(-c2nnc(COc3cccc(-n4cnnn4)c3)o2)cc1	2.9%	16.6	1.5%	3.7%	-103.2*	-26.6%
CC(C)Cc1nc2oc3c(NCC4CCCO4)ncnc3c2c2c1CCC2 (centres undefined)	?	-1.3	11.1%	?	-100.0*	-7.5%
N#Cc1ccc(NC(=S)NC(=O)CCc2ccc(S(=O)(=O)N3CCOCC3)cc2)cc1	15.8µM*	nt	-1.7%	nt	nt	nt
O=C1[C@H]2[C@H]3[C@H](O)[C@H](O)C/C(=N/OCc4ccccc4)[C@@H]3CC[C@@H]2C(=O)N1C[C@@H]1CCCO1	23.9%[13.5 µM]	nt	nt	nt	nt	nt
Cc1ccccc1CS(=O)(=O)Cc1ccc(C(=O)NCc2ccco2)o1	-7.9%	3.8	0.3%	5.4%	120.0	1.0%
NC(=O)c1ccc(N=Cc2ccc([N+](=O)[O-])s2)cc1	20µM*	nt	-1.2%	?	?	-5.2%
Cc1ccc[n+](-c2nc([O-])sc2C=O)c1	-2.8%	nt	-1.3%	-15.3%[46 µM]	nt	nt
COc1cc(SC)ccc1C(=O)NC1CCCCC1	?	-0.9	10.8%	2.6%	-24.8	22.4µM*
Cc1nnc(NC(=O)CSc2ccc(-c3ccco3)nn2)s1	7.08µM*	nt	-4.4%	nt	nt	nt
Cc1nc(Nc2ccccc2)sc1-c1ccccc1	22.4µM*	9.9	nt	?	217.8	nt
Cc1cccc(NC(=O)c2c(N)sc3c2CCC(C)C3)c1 (centres undefined)	nt	2.8	nt	nt	nt	nt
CCOCCCNC(=O)C(c1ccccc1)N(Cc1ccc2c(c1)OCO2)C(=O)c1ccccc1O (centres undefined)	10µM*	nt	nt	nt	nt	nt
Cc1cn([C@H]2C[C@@H](N=[N+]=[N-])[C@@H](CO)O2)c(=O)[nH]c1=O	-5.6%	nt	-2.1%	?	nt	-9.4%
O=C(CSc1n[nH]c(-c2cccs2)n1)NCc1ccc2c(c1)OCO2	0.6%	-4.4	17.5%	15.9%	?	12.6µM*
Cc1cc(=O)[nH]c(N=N/C(=N/Nc2ccccc2C)c2ccccc2)n1	?	1.4	?	-3.6%	0.2	-19.5%
CCCCC[C@H](O)/C=C/[C@H]1OC(O)C[C@H](O)[C@@H]1C/C=C\CC(=O)O (some centres undefined)	-12.9%	nt	3.3%	nt	nt	-8.0%
SMILES	ALDH1A1 block	IMPase cell inh	Luc counter	LMNA splice mod	PNC inhibitor	HPGD block
CC1CC2C3CC(F)C4=CC(=O)C=C[C@@]4(C)[C@@]3(F)C(O)C[C@]2(C)[C@]1(O)C(=O)COC(=O)C(C)(C)C (some centres undefined)	1.4%	nt	-4.8%	nt	nt	-7.0%
CCc1cc2ccc(C)cc2nc1SCC(=O)c1ccc(NC(C)=O)cc1	25.1µM*	-1.8	3.9%	10.7%	98.4	8.91µM*
COC(=O)N1CCC2(CC1)CN(c1ccccc1)C2	-2.3%	nt	-0.4%	nt	nt	-3.1%
COc1ccc(C(=O)Nc2cc(C(F)(F)F)ccc2-n2cnc3ccccc32)cc1	?	5.7	-1.5%	-10.2%	?	-2.1%
COc1ccc(OCC(=O)Nc2ccc(C)cc2)cc1	4.8%	-3.7	-5.3%	-5.8%	?	15.8µM*
CCOC(=O)C1CCCN(Cc2c(Cl)cccc2Cl)C1 (centres undefined)	?	0.1	-0.3%	-0.6%	?	10.8%
COc1ccc(Cl)cc1NS(=O)(=O)c1ccc(S(=O)(=O)N2CCCC2)cc1	28.2µM*	0.0	1.2%	?	-17.2	-6.6%
O=C1CC(Sc2nnc(-c3ccccc3O)o2)C(=O)N1c1ccccc1 (centres undefined)	3.55µM*	-19.5	0.7%	7.5%	-17.6	?
O=C(O)[C@@H]1CCCN1Cc1c[nH]c2ccccc12	3.1%[13.5 µM]	nt	-5.4%[7.66 µM]	nt	nt	-0.1%
COc1ccc(C2=CC(=O)OC3(CCCC3)O2)cc1	12.6µM*	0.7	-1.3%	2.5%	-18.6	-5.2%
Cc1nc([N+](=O)[O-])c(Sc2nc3ccc([N+](=O)[O-])cc3[nH]2)n1Cc1ccccc1	7.51µM*	-6.3	8.9%	?	?	?
COc1cc(C2C3=C(CC(C)(C)CC3=O)Nc3c2c(=O)[nH]c(=O)n3Cc2ccccc2)ccc1O (centres undefined)	-16.4%	nt	4.0%	7.6%	27.3	?
COc1ccc(-c2nc(-c3ccccc3)oc2NC(C)C)cc1	2.8%	nt	0.0%	nt	nt	-6.2%
CCC1(C)Nc2ccccc2C(=O)N1O (centres undefined)	-5.0%	-0.6	3.0%	1.8%	53.0	25.1µM*
COc1ccc(S(=O)(=O)N(CC(=O)Nc2cccnc2)c2ccccc2OC)cc1	10µM*	10.9	1.6%	5.8%	-11.2	2.24µM*
Cc1[nH]c(=O)[nH]c(=O)c1Cc1cccc2ccccc12	10µM*	nt	0.8%	nt	nt	nt
COc1cccc(OC)c1C(=O)Nc1ccc2c(c1)Cc1ccccc1-2	5.4%	nt	nt	nt	nt	nt
Oc1cc(O)cc(/C=C\c2ccc(O)c(O)c2)c1	nt	9.8	nt	nt	nt	nt
N#Cc1ccc(CSc2nnc(-c3ccccc3)n2Cc2ccco2)cc1	-3.1%	?	-5.1%	?	-25.3	-6.2%
NC(=S)NNC(=S)Nc1ccccc1	22.4µM*	nt	-5.5%	?	nt	nt
Cc1c(NC(=O)COC(=O)COc2ccc(Nc3ccccc3)cc2)c(=O)n(-c2ccccc2)n1C	22.4µM*	nt	-0.2%	nt	nt	nt
CC(=O)OC[C@@H]1O[C@@H](O/N=C2/C[C@@H](O)[C@@H](O)[C@@H]3[C@@H]4C(=O)N(c5cccc(Oc6ccccc6)c5)C(=O)[C@H]4CC[C@H]23)[C@H](OC(C)=O)[C@H](OC(C)=O)[C@@H]1OC(C)=O	0.7%[13.5 µM]	nt	nt	nt	nt	nt
